# Source: PubChem BioAssay (EPA / NIEHS)
# Activity calls are given as the source filed them. How the source made its calls: active means hit-call score of the fitted dose curve at least 0.9, where 1 is the maximum; inactive means score below 0.9.
# Read-out: Intercellular Adhesion Molecule 1 (ICAM1), ICAM1 (gene 3383)
# Experiment: BSK_KF3CT_ICAM1: BioMAP Diversity Plus: KF3CT Assay for Intercellular Adhesion Molecule 1 (ICAM1) Biomarker Activity (AID 2283067)
# Conditions: primary human keratinocytes with fibroblasts; actives raise or lower the signal
# Experimental: BSK_KF3CT is a cell-based, multiplexed-readout assay that uses keratinocytes and foreskin fibroblasts, a human skin primary cell co-culture, with measurements taken at 24 hours after chemical dosing in a 96-well plate.BSK_KF3CT_ICAM1 is an assay component measured in the BSK_KF3CT assay. It measures ICAM-1 antibody related to regulation of gene expression using ELISA technology.Data from the assay component BSK_KF3CT_ICAM1 was analyzed into 1 assay endpoint. This assay endpoint, BSK_KF3CT_ICAM1, was analyzed with bidirectional fitting relative to DMSO as the negative control and baseline of activity. Using a type of binding reporter, gain or loss-of-signal activity can be used to understand changes in the signaling as they relate to the gene ICAM1. Furthermore, this assay endpoint can be referred to as a primary readout, because this assay has produced multiple assay endpoints where this one serves a signaling function. To generalize the intended target to other relatable targets, this assay endpoint is annotated to the cell adhesion molecules intended target family, where the subfamily is Immunoglobulin CAM.
# The levels of cell surface (or secreted, indicated by the prefix "s") biomarker endpoints were measured by ELISA. Overt cytotoxicity to cells in confluent adherent cultures (all systems other than the BT system) was assessed by measuring total protein levels using sulforhodamine B (SRB) staining in parallel cultures at the time of biomarker measurements, indicated as SRB endpoints. For proliferation assays for adherent cell types, individual cell types are cultured at sub-confluence and relative cell numbers quantified by SRB staining at time points optimized for each system (48 h: 3C and CASM3C systems; 72 h: BT and HDF3CGF systems; 96 h: SAg system). SRB was performed by staining cells with 0.1% SRB after fixation with 10% TCA and reading wells at 560 nm.Viability and proliferation of PBMC (T cells) was quantified by Alamar Blue reduction for the SAg and BT systems. For PBMC viability (referred to as PBMC Cytotoxicity within the assay endpoint names), cells were plated (75,000/well in a 96-well plate) and then chemical samples added for 1 h before addition of activators, SEB and TSST-1 (20 ng/mL final concentration each). Cells were incubated for 90 h. Then, Alamar Blue (20 uL/well) (Invitrogen, Cat DAL1100) was added for 6 h, and the plates were read with a fluorescence microplate reader at 546/580 nm (excitation/emission). For PBMC proliferation, cells were plated and activated as above but incubated for only 16 h prior to addition of Alamar Blue. Plates were read after 6 h.
Structure (SMILES),outcome,AC50
COC(=O)c1ccc(I)cc1S(=O)(=O)NC(=O)Nc1nc(C)nc(OC)n1,inactive,–
C=CCOC(Cn1ccnc1)c1ccc(Cl)cc1Cl (stereo not given),inactive,–
CCOC(=O)C(C)Oc1ccc(Oc2cnc3cc(Cl)ccc3n2)cc1 (stereo not given),inactive,–
O=C(c1ccccc1)C1CCCCC1,inactive,–
C#C[C@]1(O)CC[C@H]2[C@@H]3CCC4=CC(=O)CC[C@@H]4[C@H]3CC[C@@]21CC,inactive,–
CCSC(=O)N(CC(C)C)CC(C)C,inactive,–
O=C(O)C1(C(=O)Nc2ccc(Cl)cc2Cl)CC1,inactive,–
CC(=O)S[C@@H]1CC2=CC(=O)CC[C@]2(C)[C@H]2CC[C@@]3(C)[C@@H](CC[C@@]34CCC(=O)O4)[C@H]12,inactive,–
C[C@]12CC[C@@H]3c4ccc(O)cc4C[C@@H](CCCCCCCCCS(=O)CCCC(F)(F)C(F)(F)F)[C@H]3[C@@H]1CC[C@@H]2O (stereo not given in full),inactive,–
CC(C)CCCCCCc1ccc(O)cc1,–,7.58 µM (active)
COc1c(Cl)ccc(Cl)c1C(=O)O,inactive,–
CC(=O)[C@H]1CC[C@H]2[C@@H]3CCC4=CC(=O)CC[C@]4(C)[C@H]3CC[C@]12C,inactive,–
c1ccc(Nc2ccccc2)cc1,inactive,–
COC(=O)c1ccccc1S(=O)(=O)NC(=O)Nc1nc(OC(F)F)cc(OC(F)F)n1,inactive,–
CCCCCCC(C)OC(=O)COc1nc(F)c(Cl)c(N)c1Cl (stereo not given),–,31.4 µM (active)
CCOC(=O)C(C)Oc1ccc(Oc2nc3ccc(Cl)cc3o2)cc1 (stereo not given),inactive,–
CCOC(=O)COc1cc(-n2ncc(C(F)(F)F)c(C)c2=O)c(F)cc1Cl,inactive,–
CCOC(=O)[C@H](C)Oc1ccc(Oc2nc3ccc(Cl)cc3o2)cc1,inactive,–
CCCOC(=O)NCCCN(C)C,inactive,–
COC(=O)c1ccc(CNS(C)(=O)=O)cc1S(=O)(=O)NC(=O)Nc1nc(OC)cc(OC)n1,inactive,–

Structure (SMILES),outcome,AC50
CCCN(CCC)C(=O)SCC,inactive,–
CCCCCOC(=O)COc1cc(N2C(=O)C3=C(CCCC3)C2=O)c(F)cc1Cl,inactive,–
Cc1nn(C)c(Oc2ccccc2)c1C=NOCc1ccc(C(=O)OC(C)(C)C)cc1,inactive,–
CCCOC(=O)c1ccc(C(=O)OCCC)nc1,inactive,–
CC(C)(C)[C@@H](O)[C@@H](Cc1ccc(Cl)cc1)n1cncn1,inactive,–
CC1(C)C(C=C(Cl)Cl)C1C(=O)OCc1cccc(Oc2ccccc2)c1 (stereo not given),inactive,–
CCC(C)OC(=O)N1CCCCC1CCO (stereo not given),inactive,–
CCN(Cc1c(F)cccc1Cl)c1c([N+](=O)[O-])cc(C(F)(F)F)cc1[N+](=O)[O-],inactive,–
CN(C)C(=O)Nc1ccc(Cl)c(Cl)c1,inactive,–
CCCCC(CC)COC(=O)c1ccccc1C(=O)O (stereo not given),inactive,–
CCOC(=O)c1ccc(O)cc1,inactive,–
COC(=O)c1cccc(C)c1S(=O)(=O)NC(=O)Nc1nc(OCC(F)(F)F)nc(N(C)C)n1,inactive,–
CC(C)(c1ccc(O)cc1)c1ccc(O)cc1,inactive,–
S=C(S)NCCNC(=S)S.[Mn+2].[S-]C([S-])=NCCN=C([S-])[S-].[Zn+2],inactive,–
COCCO,inactive,–
COc1nc(C)nc(NC(=O)NS(=O)(=O)c2ccccc2OCCCl)n1,inactive,–
c1ccc2[nH]c(-c3cscn3)nc2c1,inactive,–
CCCN(CCC)c1c([N+](=O)[O-])cc(C(F)(F)F)c(N)c1[N+](=O)[O-],–,36 µM (active)
CCN(CC)C(=O)c1cccc(C)c1,inactive,–
COC(=O)CSc1cc(N=c2sc(=O)n3n2CCCC3)c(F)cc1Cl,inactive,–
